Whole data set: some 33,000 sequences, median “E-score (-0.5 to 0.5)” near -0.0034, cut for the highest 2% near 0.25. The entries come from a sample that favours the highest values as a whole.
What follows are sequences tested against T1, Yap3 (UniProt P38749) (assay: PBM E-score (8-mer binding enrichment) (E-score (-0.5 to 0.5)); higher = stronger / more preferred TF binding). Conditions: protein concentration: 100 nM; construct: GST-full length.
T1 sequence: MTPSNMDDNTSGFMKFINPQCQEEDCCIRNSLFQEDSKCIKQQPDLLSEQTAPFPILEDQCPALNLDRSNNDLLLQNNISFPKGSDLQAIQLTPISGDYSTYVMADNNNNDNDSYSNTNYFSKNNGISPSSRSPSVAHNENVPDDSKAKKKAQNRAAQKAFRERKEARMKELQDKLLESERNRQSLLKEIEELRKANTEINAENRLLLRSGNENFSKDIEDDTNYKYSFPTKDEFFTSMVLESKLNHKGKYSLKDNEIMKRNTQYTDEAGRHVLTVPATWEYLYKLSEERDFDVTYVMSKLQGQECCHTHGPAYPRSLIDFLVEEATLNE
Procedure, shortened: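 Bound GST-tagged yeast transcription factors, applied at about 100-200 nM to double-stranded universal all-10-mer Agilent arrays, were detected with fluorescent anti-GST. Scans were normalised with masliner. A modified Wilcoxon-Mann-Whitney statistic, the E-score, was assigned to each ungapped eight-base word pooled with its reverse complement by the Universal PBM Analysis Suite.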

Sequence | PBM E-score
AATTTTAC | 0.258
CTAAGCAA | -0.0294
GCAAACAA | 0.272
GGCTGCAC | -0.206
ACAAATAA | 0.225
ACATTGTC | 0.261
TATAGATA | 0.0759
CGAATTTA | 0.136
TTGGCCAA | -0.0814
AGCGCGCA | 0.24
CCAAATAC | -0.144
AAAATAGA | 0.256
CACAACAA | 0.0683
CCCGCCCC | 0.022
AATATGAC | 0.223
GAATTCCA | 0.195
ACAGAGGT | -0.0174
TGAAAGAA | 0.297
AGAATCGA | 0.0567
AAATTCGT | 0.312
TGAGTCAA | 0.0132
TAATAATA | 0.373
GTTTATTA | 0.268
ATATGCGG | 0.0287
AATATTTA | 0.295

Sequence | PBM E-score
ACTAAGTG | -0.00977
AATATTAT | 0.333
GGTAATAA | 0.165
GTGTAAGA | -0.0287
TTTACAAA | 0.262
CTTCTGAA | 0.0313
AATTATGG | 0.238
GCAACCCA | -0.11
AACTCATT | 0.0581
AAATAAAT | 0.241
CGCGCTGA | 0.0303
CCTGCATC | -0.0897
CATAAAAA | 0.186
CGTCGCTA | 0.11
GAAAACGA | 0.00196
TCCTGTCA | -0.0145
CTTATATC | 0.218
TCAGCGCA | -0.216
AGTAATAG | 0.207
CGACCAAA | 0.174
CCGCGCGG | 0.293
GAACCCGA | -0.121
AACAAGGG | -0.0929
AGAAGGTA | 0.28
TATGCAGA | 0.0525

Sequence | PBM E-score
CAAATATC | 0.285
CTTGTTAA | 0.022
TATTAGAA | 0.287
ACGCAAGT | -0.0875
CTTATAAA | 0.187
ATACCACC | 0.086
ACCACCAC | -0.00648
AATTACAA | 0.151
ACGTGTTG | 0.0914
AACAACAT | 0.191
CTGACTTA | 0.16
CTTCGTAA | 0.141
ATTAAAGG | 0.199
AGTTGTGA | 0.108
ACATCTTC | 0.0249
GGAGCGCA | -0.261
CAGCCTAA | -0.12
TATCATGA | 0.0822
AAATTTAT | 0.144
CTAATGTA | 0.148
CTGTATGC | -0.0877
ATCAGTTA | 0.272
AAGGGGCA | -0.105
ACAAGAAT | 0.1
CCCTTTTC | -0.00476

Sequence | PBM E-score
ACTACACG | 0.0255
ACTAATCT | 0.00634
GGCCCCCC | -0.461
ATTATAAA | 0.231
TCATGGGA | 0.00531
GCCTTTTA | -0.0778
AAACCCGA | 0.261
AGGACACA | 0.0983
AACGATAT | 0.269
ATTAATCG | 0.191
ACGGAAAC | -0.079
CGGCATTA | 0.21
CATCTGGC | -0.066
AATGAGAT | 0.266
GGTAATTA | 0.221
AAAGGCAA | 0.254
ACTTCATC | 0.0677
CAAATATG | 0.131
CATTATAA | 0.0345
CAGTAATC | 0.0876
ATTACTGA | 0.154
AAATTCGC | 0.129
TATCAAAA | 0.23
ATCTGTTG | -0.0152
AAACAGCG | 0.2

Sequence | PBM E-score
AAAGGTCT | -0.0778
AAAGAAAG | 0.231
GGATACGA | 0.0439
AATGTGAC | 0.145
CCGAGAGG | -0.18
GTTAGTGA | 0.0844
AGAGAGCC | -0.201
ATCGTATG | 0.0469
ATGATCGA | 0.0147
AAGAGAGC | -0.218
TAGCAAGA | 0.0496
ATTAAACG | 0.215
ACATTGTG | 0.0748
TAACCCGA | -0.0757
GCTGTGCA | -0.205
AATTGGTA | 0.158
ATGCTACC | 0.0357
ACAGACAG | 0.0669
ACGATCAA | 0.0848
GGCTTGAC | 0.0242
AGGTTACA | -0.0016
TAAATATA | 0.297
CTACGTTA | 0.0868
ACCCGCAG | -0.0808
CTCGTCGA | -0.0244

Sequence | PBM E-score
AATAGAAA | 0.138
ATTGGTTG | 0.118
GAAATGAC | 0.259
CTGTGAAA | 0.264
AAGTATAC | 0.266
CTGCTGGA | -0.158
ACATATAT | 0.123
CGGCAGAA | 0.124
CCCATTGA | -0.0177
CCCTTGAC | -0.0534
ACATTAGT | 0.0888
CGCTGCTC | -0.133
AATTTACC | 0.145
AAAATCCA | 0.28
AAATGGAA | 0.0788
CTGGTATA | -0.0636
GCGCCCAC | -0.0948
ACAGGGTG | -0.126
CTATATAC | 0.367
CTTTATTA | 0.199
AGCAAGTG | -0.0827
AAAATGGA | 0.309
GAGATACA | 0.167
CTCTATTA | 0.0839
CAGGCAAG | -0.0287

Sequence | PBM E-score
CAGTATGA | 0.143
AGAGATCA | 0.0988
GGCGGGGA | 0.233
AATTTCGA | -0.00117
GTAAATAA | 0.267
AATAATTC | 0.263
TCTATTAA | 0.188
CCGCGCGA | 0.0991
ATTCGTTC | 0.27
AACCATAT | 0.266
ATATTACA | 0.226
AATTGGGT | 0.331
AAGGTATC | -0.00987
AATATAAA | 0.282
AGCATATA | 0.0558
ACGCACGA | 0.131
CGATCGAC | 0.14
AGTAAGCA | 0.00993
ACTTATAC | 0.174
GAAAAATA | 0.114
ATAATACC | 0.226
ACGAAGAA | 0.282
AAGATAAC | 0.111

From the supplement of paper PMC3334620
